Measurements reported in PubChem BioAssay (NCI).
Compounds without any hit were thinned out: in the full panel of roughly 83,000, 20% have a hit.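 Treatment: one concentration, 48 hours, 96-well format. Scoring: percent growth, with anything below 10 considered active.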 Unmarked numbers belong to inactive results. The source made the active and inactive calls.

Experiments:
Assay in all cases: NCI-60 one-dose screen, 48 h (100 = growth as untreated, 0 = no growth, -100 = all killed)
Settings in all cases: 10 µM unless noted
[1] = tested on: SK-MEL-2 melanoma
[2] = tested on: SN12C renal
[3] = tested on: UO-31 renal
[4] = tested on: TK-10 renal
[5] = tested on: ACHN renal
[6] = tested on: CAKI-1 renal
[7] = tested on: A498 renal
[8] = tested on: CCRF-CEM leukemia
[9] = tested on: MOLT-4 leukemia
[10] = tested on: SR leukemia
[11] = tested on: RPMI-8226 leukemia
[12] = tested on: OVCAR-8 ovarian
[13] = tested on: OVCAR-5 ovarian
[14] = tested on: OVCAR-4 ovarian
[15] = tested on: SK-OV-3 ovarian
[16] = tested on: IGROV1 ovarian
[17] = tested on: OVCAR-3 ovarian
[18] = tested on: HS 578T breast
[19] = tested on: NCI/ADR-RES ovarian
[20] = tested on: EKVX NSCLC

| SMILES | growth [1] | growth [2] | growth [3] | growth [4] | growth [5] | growth [6] | growth [7] | growth [8] | growth [9] | growth [10] | growth [11] | growth [12] | growth [13] | growth [14] | growth [15] | growth [16] | growth [17] | growth [18] | growth [19] | growth [20] |
| --- | --- | --- | --- | --- | --- | --- | --- | --- | --- | --- | --- | --- | --- | --- | --- | --- | --- | --- | --- | --- |
| O=C(c1ccc(F)c(Cl)c1)N1c2ccccc2Sc2ccccc21 | 65.2% | 99.2% | 72.9% | 85.2% | 104% | 53.4% | 61.7% | 58.4% | 44.1% | 34% | 52.6% | 89.9% | 87.3% | 80.1% | 89.2% | 71.2% | 63.2% | 79.3% | 39.8% | – |
| Cc1ccccc1OCC(O)COc1ccccc1C | 102% | 83.9% | 78.9% | 120% | 84.4% | 80% | 102% | 85.2% | 131% | 114% | 107% | 91.1% | 103% | 104% | 108% | 85.1% | 114% | 117% | 111% | – |
| CCOC(=O)c1c(C)c2c(n1C)CSc1cc(S(=O)(=O)c3ccccc3)c(=O)[nH]c1-2 | 30.7% [100 µM] | 24.8% [100 µM] | 22.7% [100 µM] | 24.8% [100 µM] | 25.9% [100 µM] | 26.3% [100 µM] | 44.9% [100 µM] | 29.2% [100 µM] | 41.5% [100 µM] | 45% [100 µM] | 28.9% [100 µM] | 34.4% [100 µM] | 62.4% [100 µM] | 26.4% [100 µM] | 26.8% [100 µM] | 30.6% [100 µM] | 18.5% [100 µM] | 53.6% [100 µM] | 18.6% [100 µM] | – |
| Cc1cc(F)ccc1S(=O)(=O)Nc1cc(-c2c(O)ccc3ccccc23)c(O)c2ccccc12 | 5.32% (active) | 46.6% | 20.3% | 72.7% | -7.97% (active) | 51.5% | 57.7% | – | 17.6% | 18.8% | 11.6% | 37.1% | 56.9% | -8.24% (active) | 52.3% | 27.6% | 17.3% | 42.3% | 31.3% | – |
| COc1cc(C2Cc3ncccc3-c3[nH]c(=O)c4cccnc4c32)cc(OC)c1OC (stereo not given) | 19.4% | 39.8% | 38.6% | 52.6% | 46.4% | 31.8% | -1.31% (active) | 22.1% | 23.8% | 11.8% | 37.6% | 17.3% | 52.2% | 58% | 15.3% | 48.6% | -11.3% (active) | 41.9% | 31.1% | – |
| COC(=O)C1=C(C(=O)Nc2cccnc2)C2OC1(C(Cc1ccccc1)Oc1ccccc1)C1OC21 (stereo not given) | 93.5% | 48.5% | -99.3% (active) | -8.69% (active) | -99.2% (active) | 57.4% | 121% | -23% (active) | -31.5% (active) | -23.7% (active) | -11.8% (active) | 86.4% | 79.7% | 75% | 98.3% | 77.7% | -53.5% (active) | 101% | 103% | – |
| Cn1cc(-c2nonc2-c2c[nH]c3ccc(F)cc23)c2cc(Br)ccc21 | 71.5% | 63.7% | 30.4% | 57% | 38.4% | 25.3% | 44.8% | 40.7% | 32.1% | 27% | 46% | – | 58.7% | 43.8% | 64.4% | 64% | 60.3% | 63.2% | 42.1% | – |
| Clc1nn2c(Cn3cnc4c(NCc5ccccc5)ncnc43)nnc2c2ccccc12 | -5.44% (active) | 32% | 21.7% | 40.5% | 16.8% | 3.56% (active) | 22.5% | 39% | 26.5% | 17.2% | 37.7% | 33.2% | 74.2% | 37.9% | -18.5% (active) | 24.8% | 45.8% | 40.1% | 40.6% | – |
| CC1=NN(c2ccc(Cl)cc2)CC1(C)N=O (stereo not given) | 105% | 88.4% | 32.8% | 105% | 15.2% | 60.4% | 101% | 34% | 44.6% | 33% | 89.3% | – | 126% | 77.3% | 114% | 103% | 62.1% | 82.9% | 94.4% | – |
| CCOC(=O)c1n[nH]n2c1nc(=O)c1cnn(C)c12 | 99.6% | 105% | 84.4% | 97.6% | 105% | 103% | 110% | 95.6% | 99.7% | 85.3% | 101% | 102% | 112% | 102% | 101% | 108% | 101% | 105% | 103% | – |
| O=[N+]([O-])/C(=C\c1ccco1)c1ccccc1Cl | 60.6% | 78.4% | 66.6% | 82.8% | 81.1% | 67% | 41.9% | 60.5% | 74.1% | 55.3% | – | 81.6% | 75.4% | 69.3% | 60.1% | 75.7% | 77.9% | 84.8% | 85.5% | – |
| Cc1ccc(-c2nc(C#N)c(S(=O)(=O)NCCO)o2)cc1 | 64.9% | 81.2% | 62.1% | 65.7% | 67.7% | 71% | 108% | -17.5% (active) | 19.8% | -7.78% (active) | 1.81% (active) | 64.7% | 94.5% | 86.9% | 95.7% | 65.1% | 41.3% | 107% | 81% | – |
| CN(C)c1ccc(C(=NO)c2ccc(N(C)C)cc2)cc1 | -23% (active) | 45.5% | 67.1% | 56.6% | 50.9% | 24.1% | 31.3% | – | 31.7% | 12.7% | 49.5% | 39.4% | 81.4% | 71.3% | 57.7% | 51.9% | -15.1% (active) | – | 13.4% | – |
| CC(C)(CO)N(CCO)CCO | 100% | 99.1% | 87.4% | 95.5% | 97.1% | 100% | 111% | 92.8% | 104% | 99.5% | 95% | 110% | 93.1% | 110% | 109% | 113% | 112% | 113% | 102% | – |
| Cn1cc(/C=C2/C(=O)Nc3ccccc32)c2ccccc21 | 101% | 85.7% | 57.9% | 119% | 83.3% | 64.8% | 118% | 90% | 82.4% | 94.9% | 60.5% | 95.5% | 106% | 86.2% | 90.4% | 85.1% | 90.2% | 89.3% | 84.7% | – |
| S=c1[nH]c2cc(Cl)ccc2o1 | 98.6% | 100% | 87.9% | 94.6% | 98.7% | 97.8% | 91.8% | -43.2% (active) | 63.1% | 48.5% | 81.5% | – | 92.5% | 103% | 108% | 118% | 114% | 88.6% | 106% | – |
| CCOC(=O)c1ccc2c(c1)c1c(C)c3ccncc3c(C)c1n2C | -38.2% (active) | 4.36% (active) | -13.4% (active) | 2.52% (active) | -22.5% (active) | -10.4% (active) | -45.6% (active) | 12.6% | 8.03% (active) | 26.8% | -1.7% (active) | 3.64% (active) | -11% (active) | -12.8% (active) | 0.282% (active) | -25.5% (active) | -20.4% (active) | -4.98% (active) | -12.5% (active) | – |
| CCn1cc(C(=O)NN=C2CCCCCC2)c(=O)c2ccc(C)nc21 | 105% | 85.5% | 75.2% | 95.7% | 84.7% | 79.9% | 58% | 91.7% | 71% | 85.8% | 88.1% | 92.5% | 92.6% | 79.6% | 98.2% | 81.5% | 86.2% | 80.1% | 89.4% | – |
| COc1cccc(/C=C2\COc3ccc(O)cc3C2=O)c1 | 104% | 30.1% | 69.1% | 101% | 84.7% | 80.4% | 104% | – | 40.2% | 5.49% (active) | -24.8% (active) | 80.7% | 101% | 95% | 114% | 84.4% | 78.4% | 91.1% | 89.9% | – |
| Cn1cccc1/C=C1\C(=O)Nc2ccccc21 | 114% | 94% | 62.9% | 72.2% | 98.2% | 86% | 125% | 104% | 97.7% | 72.8% | 103% | 107% | 87.2% | 48% | 94.4% | 76.3% | 74.7% | 101% | 93.2% | – |
| CCNc1nc(-c2ccc(F)cc2)c(C#N)c(=O)n1C | 77.8% | 69.1% | 41.2% | 34% | 52.5% | 53.3% | -9.07% (active) | 85.9% | 71.6% | 50.3% | 91.8% | – | 56% | 55.2% | 55.9% | 54.1% | 59.1% | 37.5% | 67.1% | – |
| N=C(N)SCc1cccc2c(CSC(=N)N)cccc12 | 106% | 94% | 84.9% | 106% | 108% | 94.4% | – | 119% | 119% | 92.9% | 107% | – | 92.4% | 116% | 113% | 99.2% | 102% | 100% | 105% | 107% |
| O=C1Nc2ccc(F)cc2/C1=N/c1nnc(Sc2ccccc2)s1 | 102% | 95.4% | 80.2% | 111% | 82.2% | 75.1% | 79% | 47.7% | 77.2% | 61% | 55.7% | 89.7% | 113% | 95% | 97.1% | 80.2% | 97.3% | 94.4% | 85.3% | – |
| C#CCOc1cccc(-c2ncc3cc(NC(=O)CCl)ccc3n2)c1 | – | -42.5% (active) | 50.9% | 78.9% | -87.2% (active) | -27.3% (active) | 88.1% | -16.8% (active) | 0.493% (active) | -28.2% (active) | -24.9% (active) | 6.25% (active) | -58.8% (active) | -28.2% (active) | 76.8% | -52.7% (active) | -51.2% (active) | – | 7.12% (active) | -1.1% (active) |
| CCN1CCN(CC(=O)Nc2nc3ccc(NCc4ccc(Br)cc4)cc3s2)CC1 | – | 63.8% | 59.5% | 87% | 74.6% | 35.5% | – | – | 31.7% | 0.987% (active) | – | 81.8% | 76% | 72.9% | 90% | 86.8% | 57.2% | 81.3% | 79.3% | 68.2% |
| Cn1c(=O)c2c(c3ccccc31)OC(N)=C(C#N)C21C(=O)c2ccccc2C1=O | – | 90.1% | 61.4% | 127% | 97% | 84.2% | 82.8% | 103% | 112% | 105% | 94.8% | 97.5% | 98% | 92.4% | 90.8% | 92.4% | 98.7% | 81.5% | 103% | 86% |
